Results taken from PubChem BioAssay (NCI).
Compounds without any hit were thinned out: in the full panel of roughly 79,000, 15% have a hit. Unmarked numbers belong to inactive results. Activity calls are given as the source filed them. Rule as the data show it: active = growth inhibition above about 70%; inactive = the rest.

Experiment: NCI Yeast Anticancer Drug Screen. Data for the CLN2oe strain (AID 163);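 also: 0% = growth of vehicle-only control cultures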
Settings: S. cerevisiae CLN2oe strain, stronger effect = higher value
Description: Growth inhibition of yeast strains with defined genetic alterations is measured as a screen for potential anti-cancer activity. Selected strains with alterations in DNA damage repair or cell cycle control were exposed to compounds and growth inhibition was measured relative to vehicle treated controls. The strain used in this assay is CLN2oe

Structure (SMILES)	growth inhibition (at 1.2 µM) [%]	growth inhibition (at 3.7 µM)	growth inhibition (at 11.0 µM)	growth inhibition (at 33.0 µM)	growth inhibition (at 100.0 µM)
C/C(=N\NC(=S)N1CCCCC1)c1cccc(C)n1	50	94% (active)	99% (active)	100% (active)	99% (active)
Cc1ccc(CCC2=CCCc3c2ccc2ccccc32)cc1	-5	-2%	-9%	-5%	9%
O=C(c1ccc(Cl)cc1)C1OC12C(=O)Nc1ccccc12 (stereo not given)	5	40%	99% (active)	99% (active)	98% (active)
S=C(Nc1ccc(Cl)cc1)SC1CCCCC1	-2	-7%	43%	96% (active)	99% (active)
N#CN=Nc1cc(Cl)c(N=NC#N)cc1Cl	-25	-6%	-6%	-8%	67%
CC(=O)Nc1ccc(/C=C(\C#N)c2ccc(C)cc2)cc1	-3	-1%	-3%	8%	20%
FC(F)(F)c1cc(NC(=S)N2c3ccccc3-n3cccc3C2c2cccnc2)cc(C(F)(F)F)c1 (stereo not given)	-3	-2%	2%	-1%	-5%
COc1ccc(N=C2C(=O)Nc3ccc(Br)cc32)cc1	-7	23%	19%	23%	1%
